Results as given in PubChem BioAssay (Tox21).
Results filed as inconclusive are left out. The source made the active and inactive calls. Unless noted, calls follow the shape of the dose curve; as a rule, active = well fitted curve in the direction sought with a large enough effect in the repeat runs; inconclusive = weak or mixed curves; inactive = no such curve, though single readings can be large; an effect the other way counts as inactive or inconclusive.

How the values were obtained:
[1] = qHTS assay to identify small molecule antagonists of the glucocorticoid receptor (GR) signaling pathway - cell viability counter screen (AID 720693); also: nearly all actives have a fitted effect of over 55% in size
[2] = qHTS assay for identifying genotoxic compounds that show differential cytotoxicity against isogenic chicken DT40 cell lines with known DNA damage response pathways - wild type cell line (AID 743012); also: nearly all actives have a fitted effect of over 60% in size; also: potency is read from the fitted curve at half-maximal effect
Procedure, shortened: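 Endpoint: CellTiter-Glo luminescence, 30 min RT. Cells: wild type DT40, 300/well. Exposure: compounds in DMSO, 40 h, 37 C/5% CO2, after ~0.5 h pre-incubation.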

[3] = qHTS assay for identifying genotoxic compounds that show differential cytotoxicity against isogenic chicken DT40 cell lines with known DNA damage response pathways - Rev3 mutant cell line (AID 743014); also: nearly all actives have a fitted effect of over 55% in size; also: potency is read from the fitted curve at half-maximal effect
[4] = qHTS assay for identifying genotoxic compounds that show differential cytotoxicity against isogenic chicken DT40 cell lines with known DNA damage response pathways - Rad54/Ku70 mutant cell line (AID 743015); also: nearly all actives have a fitted effect of over 60% in size; also: potency is read from the fitted curve at half-maximal effect
[5] = qHTS assay to identify small molecule antagonists of the androgen receptor (AR) signaling pathway - cell viability counter screen (AID 743033; also: nearly all actives have a fitted effect of over 45% in size)
[6] = qHTS assay to identify small molecule antagonists of the androgen receptor (AR) signaling pathway using the MDA cell line - cell viability counter screen (AID 743041; also: nearly all actives have a fitted effect of over 45% in size)
Procedure, shortened: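 Viability read by CellTiter-Fluor fluorescence in the same wells as the antagonist screen, added after 15.5 h of a 16 h, 37C exposure. Human breast carcinoma MDA-kb2 AR-luc cells, compounds co-dosed with agonist R1881.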

[7] = qHTS assay to identify small molecule antagonists of the thyroid receptor (TR) signaling pathway - cell viability counter screen (AID 743064); also: nearly all actives have a fitted effect of over 50% in size; also: potency is read from the fitted curve at half-maximal effect
Procedure, shortened: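 Plate GH3.TRE-Luc cells; incubate 4 h at 37 °C; add compound, then T3 to 1 nM final; incubate 23.5 h; add CellTiter-Fluor; incubate 30 min at 37 °C, 5% CO2; read fluorescence.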

[8] = qHTS assay to identify small molecule antagonists of the thyroid receptor (TR) signaling pathway (AID 743065); also: nearly all actives have a fitted effect of over 55% in size; also: potency is read from the fitted curve at half-maximal effect
Procedure, shortened: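 Antagonism measured as loss of luciferase signal in GH3 cells stably carrying a TRE-luciferase reporter, co-treated with compound and T3 (1 nM final) for 23.5 h at 37 C. Viability was read in the same well by CellTiter-Fluor.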

[9] = tested on: thyroid hormone receptor (rat, GH3 cells); test: qHTS assay to identify small molecule agonists of the thyroid receptor (TR) signaling pathway (AID 743066; calls by dose curve)
[10] = qHTS assay to identify small molecule antagonists of the estrogen receptor alpha (ER-alpha) signaling pathway - cell viability counter screen (AID 743074; calls by dose curve;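 also: HEK293 cells carrying ER-alpha-UAS-bla reporter stimulated with 17beta-estradiol; nearly all actives have a fitted effect of over 45% in size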)
[11] = target: Estrogen receptor (Homo sapiens) (UniProt P03372); test: qHTS assay to identify small molecule agonists of the estrogen receptor alpha (ER-alpha) signaling pathway using the BG1 cell line (AID 743079); conditions: BG1Luc4E2 cells, ERE-luciferase agonist, 22 h; activation: at 70.3 µM (top of the series); also: nearly all actives have a fitted effect of over 20% in size; also: potency is read from the fitted curve at half-maximal effect
Estrogen receptor (Homo sapiens), sequence (P03372 whole entry, looked up): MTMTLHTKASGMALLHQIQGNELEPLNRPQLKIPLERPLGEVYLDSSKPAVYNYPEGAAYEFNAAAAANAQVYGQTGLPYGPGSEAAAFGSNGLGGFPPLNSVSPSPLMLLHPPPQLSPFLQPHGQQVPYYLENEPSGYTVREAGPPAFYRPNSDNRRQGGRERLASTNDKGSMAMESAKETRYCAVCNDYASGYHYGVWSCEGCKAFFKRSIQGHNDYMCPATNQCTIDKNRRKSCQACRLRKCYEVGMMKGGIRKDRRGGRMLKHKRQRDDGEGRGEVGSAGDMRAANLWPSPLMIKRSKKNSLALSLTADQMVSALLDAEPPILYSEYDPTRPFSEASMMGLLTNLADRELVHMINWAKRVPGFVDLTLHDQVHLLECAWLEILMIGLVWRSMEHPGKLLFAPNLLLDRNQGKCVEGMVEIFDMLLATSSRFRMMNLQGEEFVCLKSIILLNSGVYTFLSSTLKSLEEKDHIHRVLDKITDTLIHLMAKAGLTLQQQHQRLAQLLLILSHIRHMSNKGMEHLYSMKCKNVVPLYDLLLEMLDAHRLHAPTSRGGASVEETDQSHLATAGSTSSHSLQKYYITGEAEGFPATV

Aromatase (Homo sapiens) = Aromatase (Homo sapiens) (UniProt P11511); test: qHTS assay to identify aromatase inhibitors (AID 743083); also: nearly all actives have a fitted effect of over 55% in size
Aromatase (Homo sapiens), sequence (P11511 whole entry, looked up): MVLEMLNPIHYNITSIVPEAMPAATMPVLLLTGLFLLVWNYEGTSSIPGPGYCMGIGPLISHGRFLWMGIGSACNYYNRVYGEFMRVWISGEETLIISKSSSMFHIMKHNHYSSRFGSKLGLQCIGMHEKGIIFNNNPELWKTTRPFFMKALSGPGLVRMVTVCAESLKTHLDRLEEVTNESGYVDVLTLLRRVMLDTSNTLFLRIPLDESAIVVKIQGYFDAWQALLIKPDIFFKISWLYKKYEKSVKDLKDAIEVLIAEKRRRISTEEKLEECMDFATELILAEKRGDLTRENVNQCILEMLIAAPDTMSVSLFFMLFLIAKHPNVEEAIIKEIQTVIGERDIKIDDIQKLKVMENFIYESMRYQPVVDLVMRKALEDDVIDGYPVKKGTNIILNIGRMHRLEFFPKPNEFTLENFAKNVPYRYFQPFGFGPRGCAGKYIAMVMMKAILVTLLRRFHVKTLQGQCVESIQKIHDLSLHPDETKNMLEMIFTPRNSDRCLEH

[12] = target: Estrogen receptor (Homo sapiens) (UniProt P03372); test: qHTS assay to identify small molecule antagonists of the estrogen receptor alpha (ER-alpha) signaling pathway (AID 743069; active = well fitted curve in the direction sought with a large enough effect in the signal ratio in the repeat runs, not every such curve was filed as active; the % refers to the signal ratio)
Procedure, shortened: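 Antagonist mode: compounds in DMSO were co-added with 17beta-estradiol to ER-alpha-bla HEK293 cells (2% charcoal-stripped serum) and left 18 h at 37C. Reporter inhibition was measured as FRET fluorescence after 2 h LiveBLAzer substrate at room temperature.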

[13] = target: Estrogen receptor (Homo sapiens) (UniProt P03372); test: qHTS assay to identify small molecule agonists of the estrogen receptor alpha (ER-alpha) signaling pathway (AID 743075; calls by dose curve;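 also: HEK293 GripTite cells with ER-alpha and UAS-driven beta-lactamase reporter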)
[14] = qHTS assay to identify small molecule antagonists of the estrogen receptor alpha (ER-alpha) signaling pathway using the BG1 cell line (AID 743080; calls by dose curve;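 also: BG1 cells stimulated with 17beta-estradiol alongside compound; nearly all actives have a fitted effect of over 25% in size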)
Procedure, shortened: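 Luminescence from a 4×ERE-luciferase reporter in BG1-Luc-4E2 cells served as read-out. Cells, pre-cultured 5 days in stripped-serum phenol-red-free medium, were exposed to compound with 17beta-estradiol co-stimulation for 21.5 h at 37 C.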

[15] = qHTS assay to identify small molecule antagonists of the estrogen receptor alpha (ER-alpha) signaling pathway using the BG1 cell line - cell viability counter screen (AID 743081);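 also: compound given together with 17beta-estradiol as the ER stimulus; nearly all actives have a fitted effect of over 45% in size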

Measured: Potency

CC(C)(C)CC(=O)OCC(=O)[C@@]12OC(C)(C)O[C@@H]1C[C@H]1[C@@H]3CCC4=CC(=O)C=C[C@]4(C)[C@@]3(F)[C@@H](O)C[C@@]12C
not listed: [12] | [13] | [14] | [15]
inactive: all other assays above

CCCCCCCN(CC)CCCC(O)c1ccc(NS(C)(=O)=O)cc1 (stereo unspecified)
inactive: [1] | [5] | [6] | [9] | [10]
active: [2] 23.7 µM | [3] 26.6 µM | [4] 26.6 µM | [7] 23.7 µM | [8] 21.1 µM

CN=C(NC)NCc1ccccc1
not listed: [11]
inactive: all other assays above

CCCN(CC)C(CC)C(=O)Nc1c(C)cccc1C (stereo unspecified)
not listed: [12] | [15]
inactive: all other assays above

CCN(CC)CCOc1ccccc1OC
not listed: [11] | [12] | [13] | [14]
inactive: all other assays above

CC(C)(S)[C@@H](N)C(=O)O
not listed: [11] | [12] | [13] | [14]
inactive: all other assays above

CCCC(=O)Nc1ncnc2c1ncn2[C@@H]1O[C@@H]2COP(=O)(O)O[C@H]2[C@H]1OC(=O)CCC
not listed: [11] | [12] | [13] | [14]
inactive: all other assays above

CS(=O)(=O)OCCCNCCCOS(C)(=O)=O
not listed: [11] | [12] | [13] | [14] | [15]
inactive: all other assays above

Cn1cc(NC(=O)c2cc(NC(=O)c3cc(NC=O)cn3C)cn2C)cc1C(=O)NCCC(=N)N
not listed: [11] | [12] | [13] | [14]
inactive: all other assays above

CC(C)C[C@H](NC(=O)[C@@H](Cc1c[nH]c2ccccc12)NC(=O)[C@H](Cc1ccc(O)cc1)NC(=O)[C@H](CO)NC(=O)[C@H](Cc1c[nH]c2ccccc12)NC(=O)[C@H](Cc1cnc[nH]1)NC(=O)[C@@H]1CCC(=O)N1)C(=O)N[C@@H](CCCN=C(N)N)C(=O)N1CCC[C@@H]1C(=O)NCC(N)=O
not listed: [11] | [12] | [13] | [14]
inactive: all other assays above

CCC(C)C(C(=O)OCC[N+](C)(CC)CC)c1ccccc1 (stereo unspecified)
active: [2] 29.8 µM | [3] 29.8 µM | [4] 26.6 µM
not listed: [11] | [12] | [13] | [14]
inactive: all other assays above

CCCCCCCCCCCCCCCCCC(=O)OCCO
active: [11] 9.44 µM
not listed: [10]
inactive: all other assays above

C[C@]12CC[C@@H]3c4ccc(OS(=O)(=O)O)cc4CC[C@H]3[C@@H]1CCC2=O
not listed: [11] | Aromatase (Homo sapiens) | [12] | [13] | [14]
inactive: all other assays above

CCCCCCCCCCCCCCCC(=O)OCCC1CCN(CCCN2c3ccccc3Sc3ccc(S(=O)(=O)N(C)C)cc32)CC1
not listed: [11] | [12] | [13] | [14] | [15]
inactive: all other assays above

C[C@H](O)[C@H](O)[C@H]1CNc2nc(N)[nH]c(=O)c2N1
not listed: [15]
inactive: all other assays above

CC(=O)N[C@@H](CC(=O)N[C@@H](CCC(=O)O)C(=O)O)C(=O)O
not listed: [12]
inactive: all other assays above
